Common to all, as to assay: DAPPL (digital affinity profiling via proximity ligation, sequencing); 10 mM Tris-HCl pH 7.5, 50 mM NaCl, 1 mM DTT, 4% glycerol, room temperature, 30 min; GST-TFs on glutathione beads, 16-mer random dsDNA library, 0.1% formaldehyde crosslink after washing; high values mean tight binding
One experiment has as its target T1, FLI1 (Homo sapiens, UniProt Q01543 1-452).
T1 sequence: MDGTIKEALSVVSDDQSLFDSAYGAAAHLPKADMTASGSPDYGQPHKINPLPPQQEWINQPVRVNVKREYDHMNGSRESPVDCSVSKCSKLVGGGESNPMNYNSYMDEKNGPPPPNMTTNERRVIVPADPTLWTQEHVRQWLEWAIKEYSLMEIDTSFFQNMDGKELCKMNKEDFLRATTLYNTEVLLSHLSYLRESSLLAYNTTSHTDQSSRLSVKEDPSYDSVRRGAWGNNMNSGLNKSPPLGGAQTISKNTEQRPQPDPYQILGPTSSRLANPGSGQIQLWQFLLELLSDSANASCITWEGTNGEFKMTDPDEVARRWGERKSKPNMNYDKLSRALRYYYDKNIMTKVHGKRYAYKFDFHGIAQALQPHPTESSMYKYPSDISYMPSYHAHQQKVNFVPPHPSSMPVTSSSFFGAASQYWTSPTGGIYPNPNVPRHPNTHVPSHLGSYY
To be noted: protein: recombinant; tags: N-terminal GST; dsDNA, one strand shown. A digest of the protocol:
(§1)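 Each value of binding signal is a hexamer's read frequency for a factor divided by the same hexamer's frequency in the tag-only sample. Barcoded, bead-captured GST fusions of human transcription factors made in yeast were pooled with that sample and incubated with 200 nmole of a random double-stranded 16-mer DNA library in Tris/NaCl/DTT/glycerol buffer at room temperature for 30 min. Washing, 0.1% formaldehyde crosslinking, proximity ligation, PCR and Illumina NextSeq500 sequencing followed.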

Another experiment addresses T2, ELK1 (Homo sapiens, UniProt P19419 1-428).
T2 sequence: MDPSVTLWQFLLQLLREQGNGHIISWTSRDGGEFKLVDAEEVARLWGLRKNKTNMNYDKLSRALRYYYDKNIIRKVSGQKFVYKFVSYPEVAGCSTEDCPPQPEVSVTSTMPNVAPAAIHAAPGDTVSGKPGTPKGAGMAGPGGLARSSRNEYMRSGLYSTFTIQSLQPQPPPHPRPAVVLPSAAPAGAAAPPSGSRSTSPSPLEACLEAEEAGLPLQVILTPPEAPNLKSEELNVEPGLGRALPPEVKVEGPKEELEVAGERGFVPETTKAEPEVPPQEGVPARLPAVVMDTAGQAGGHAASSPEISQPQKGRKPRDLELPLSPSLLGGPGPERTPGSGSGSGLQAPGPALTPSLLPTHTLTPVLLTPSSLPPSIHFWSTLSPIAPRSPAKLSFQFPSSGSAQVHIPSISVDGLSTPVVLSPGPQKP
The following applies: protein: recombinant; tags: N-terminal GST; dsDNA, one strand shown. A digest of the protocol: as §1

The target of the next experiment is T3, GABPA (Homo sapiens, UniProt Q06546 1-454).
T3 sequence: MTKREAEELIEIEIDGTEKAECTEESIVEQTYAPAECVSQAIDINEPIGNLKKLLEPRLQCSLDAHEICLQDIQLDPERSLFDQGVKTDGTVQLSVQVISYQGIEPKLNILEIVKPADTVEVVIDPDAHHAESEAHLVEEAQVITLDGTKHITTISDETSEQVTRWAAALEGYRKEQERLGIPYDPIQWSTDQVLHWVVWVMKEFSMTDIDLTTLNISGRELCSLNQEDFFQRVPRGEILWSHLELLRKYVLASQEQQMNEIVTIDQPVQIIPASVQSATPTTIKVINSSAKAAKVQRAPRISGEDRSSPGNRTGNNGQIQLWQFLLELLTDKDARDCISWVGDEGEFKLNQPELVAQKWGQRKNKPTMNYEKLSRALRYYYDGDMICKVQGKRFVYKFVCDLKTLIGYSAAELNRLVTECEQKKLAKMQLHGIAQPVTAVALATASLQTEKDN
To be noted: protein: recombinant; tags: N-terminal GST; dsDNA, one strand shown. The gist of the method:
as §1

The next experiment has as its target T4, ERG (Homo sapiens, UniProt P11308 1-479).
T4 sequence: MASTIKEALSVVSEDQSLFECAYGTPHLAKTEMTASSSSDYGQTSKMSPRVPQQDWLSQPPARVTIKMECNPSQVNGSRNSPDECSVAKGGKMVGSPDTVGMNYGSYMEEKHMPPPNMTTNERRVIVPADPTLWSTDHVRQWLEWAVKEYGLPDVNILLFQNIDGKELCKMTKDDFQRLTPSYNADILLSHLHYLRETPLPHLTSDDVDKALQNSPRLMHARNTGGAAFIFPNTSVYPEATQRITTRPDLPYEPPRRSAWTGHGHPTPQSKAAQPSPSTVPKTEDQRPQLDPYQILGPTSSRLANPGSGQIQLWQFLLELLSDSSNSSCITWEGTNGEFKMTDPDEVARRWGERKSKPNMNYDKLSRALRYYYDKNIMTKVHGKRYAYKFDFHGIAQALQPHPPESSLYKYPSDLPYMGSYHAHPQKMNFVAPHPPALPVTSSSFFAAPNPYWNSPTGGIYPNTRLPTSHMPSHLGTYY
To be noted: protein: recombinant; tags: N-terminal GST; dsDNA, one strand shown. The gist of the method:
as §1

A further experiment has as its target ELF1 (Homo sapiens, UniProt P32519 1-619). The following applies: protein: recombinant; tags: N-terminal GST; dsDNA, one strand shown. A digest of the protocol:
as §1

A further experiment has as its target T5, EHF (Homo sapiens, UniProt Q9NZC4 1-300).
T5 sequence: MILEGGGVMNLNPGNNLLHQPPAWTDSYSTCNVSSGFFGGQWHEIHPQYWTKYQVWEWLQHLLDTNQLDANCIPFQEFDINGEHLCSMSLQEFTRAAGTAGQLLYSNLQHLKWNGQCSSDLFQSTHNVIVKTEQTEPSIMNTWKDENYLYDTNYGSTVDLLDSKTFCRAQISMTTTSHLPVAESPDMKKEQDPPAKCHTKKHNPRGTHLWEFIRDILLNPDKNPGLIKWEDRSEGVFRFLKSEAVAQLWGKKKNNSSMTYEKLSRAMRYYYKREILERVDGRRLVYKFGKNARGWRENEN
The following applies: protein: recombinant; tags: N-terminal GST; dsDNA, one strand shown. The gist of the method:
as §1

In a further experiment the target is SPI1 (Homo sapiens, UniProt P17947 1-270). The following applies: protein: recombinant; tags: N-terminal GST; dsDNA, one strand shown. A digest of the protocol: as §1
In another experiment the target is SPIB (Homo sapiens, UniProt Q01892 1-262). To be noted: protein: recombinant; tags: N-terminal GST; dsDNA, one strand shown. The gist of the method:
as §1

The target of the next experiment is T6, ELK3 (Homo sapiens, UniProt P41970 1-407).
T6 sequence: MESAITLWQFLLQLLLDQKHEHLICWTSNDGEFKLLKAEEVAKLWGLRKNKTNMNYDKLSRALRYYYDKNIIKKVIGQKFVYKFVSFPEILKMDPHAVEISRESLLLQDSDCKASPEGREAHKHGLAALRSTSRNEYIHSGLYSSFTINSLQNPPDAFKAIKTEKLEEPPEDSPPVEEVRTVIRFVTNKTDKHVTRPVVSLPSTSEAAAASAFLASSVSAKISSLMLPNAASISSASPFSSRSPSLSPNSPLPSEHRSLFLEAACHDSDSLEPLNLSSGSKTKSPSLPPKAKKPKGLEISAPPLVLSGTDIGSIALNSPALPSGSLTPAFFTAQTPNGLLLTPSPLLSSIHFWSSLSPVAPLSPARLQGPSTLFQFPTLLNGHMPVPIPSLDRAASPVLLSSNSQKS
The following applies: protein: recombinant; tags: N-terminal GST; dsDNA, one strand shown. The gist of the method:
as §1

For a further experiment, the target named is T7, FEV (Homo sapiens, UniProt Q99581 1-238).
T7 sequence: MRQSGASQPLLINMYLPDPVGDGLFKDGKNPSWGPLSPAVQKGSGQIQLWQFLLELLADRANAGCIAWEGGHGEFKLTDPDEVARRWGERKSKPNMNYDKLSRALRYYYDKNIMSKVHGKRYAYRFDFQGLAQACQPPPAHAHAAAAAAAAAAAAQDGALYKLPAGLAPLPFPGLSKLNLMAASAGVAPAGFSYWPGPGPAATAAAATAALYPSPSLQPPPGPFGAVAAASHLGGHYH
To be noted: protein: recombinant; tags: N-terminal GST; dsDNA, one strand shown. A digest of the protocol: as §1

The next experiment has as its target ETV5 (Homo sapiens, UniProt P41161 1-510). To be noted: protein: recombinant; tags: N-terminal GST; dsDNA, one strand shown. A digest of the protocol: as §1
For the next experiment, the target named is HSF1 (Homo sapiens, UniProt Q00613 1-529). To be noted: protein: recombinant; tags: N-terminal GST; chain copies: 3; dsDNA, one strand shown. A digest of the protocol:
as §1

In a further experiment the target is T8, SPIC (Homo sapiens, UniProt Q8N5J4 1-248).
T8 sequence: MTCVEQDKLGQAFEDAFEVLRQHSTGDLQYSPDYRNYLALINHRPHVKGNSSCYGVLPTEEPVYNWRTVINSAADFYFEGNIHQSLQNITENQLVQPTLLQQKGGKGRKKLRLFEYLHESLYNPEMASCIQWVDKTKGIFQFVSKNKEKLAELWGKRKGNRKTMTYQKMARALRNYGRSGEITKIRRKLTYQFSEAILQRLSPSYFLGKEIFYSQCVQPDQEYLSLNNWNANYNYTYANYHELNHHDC
To be noted: protein: recombinant; tags: N-terminal GST; dsDNA, one strand shown. The gist of the method: as §1

For the next experiment, the target named is ELF4 (Homo sapiens, UniProt Q99607 1-663). The following applies: protein: recombinant; tags: N-terminal GST; dsDNA, one strand shown. The gist of the method: as §1
The target in the next experiment is T9, ELK4 (Homo sapiens, UniProt P28324-2 1-405).
T9 sequence: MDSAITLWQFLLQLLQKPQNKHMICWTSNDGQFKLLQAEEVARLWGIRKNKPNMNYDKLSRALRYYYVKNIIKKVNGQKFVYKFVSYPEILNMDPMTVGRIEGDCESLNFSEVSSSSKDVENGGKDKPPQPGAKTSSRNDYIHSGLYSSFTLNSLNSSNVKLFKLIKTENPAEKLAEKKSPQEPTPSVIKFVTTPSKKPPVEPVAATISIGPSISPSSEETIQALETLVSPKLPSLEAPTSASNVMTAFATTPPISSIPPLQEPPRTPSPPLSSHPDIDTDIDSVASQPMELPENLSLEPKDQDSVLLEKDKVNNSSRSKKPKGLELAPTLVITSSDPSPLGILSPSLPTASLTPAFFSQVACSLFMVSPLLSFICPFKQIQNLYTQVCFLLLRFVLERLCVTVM
To be noted: protein: recombinant; tags: N-terminal GST; dsDNA, one strand shown. A digest of the protocol: as §1

A further experiment addresses T10, ETV2 (Homo sapiens, UniProt O00321 1-342).
T10 sequence: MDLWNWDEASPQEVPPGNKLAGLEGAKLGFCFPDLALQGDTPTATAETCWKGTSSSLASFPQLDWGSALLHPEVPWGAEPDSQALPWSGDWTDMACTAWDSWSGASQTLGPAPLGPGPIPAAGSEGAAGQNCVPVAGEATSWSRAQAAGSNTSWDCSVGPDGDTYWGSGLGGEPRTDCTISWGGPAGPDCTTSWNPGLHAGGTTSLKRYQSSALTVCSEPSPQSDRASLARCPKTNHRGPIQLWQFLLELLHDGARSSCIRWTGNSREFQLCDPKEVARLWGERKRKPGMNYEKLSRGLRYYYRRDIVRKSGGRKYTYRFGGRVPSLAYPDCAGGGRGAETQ
To be noted: protein: recombinant; tags: N-terminal GST; dsDNA, one strand shown. A digest of the protocol:
as §1

Another experiment deals with T11, ELF3 (Homo sapiens, UniProt P78545 1-371).
T11 sequence: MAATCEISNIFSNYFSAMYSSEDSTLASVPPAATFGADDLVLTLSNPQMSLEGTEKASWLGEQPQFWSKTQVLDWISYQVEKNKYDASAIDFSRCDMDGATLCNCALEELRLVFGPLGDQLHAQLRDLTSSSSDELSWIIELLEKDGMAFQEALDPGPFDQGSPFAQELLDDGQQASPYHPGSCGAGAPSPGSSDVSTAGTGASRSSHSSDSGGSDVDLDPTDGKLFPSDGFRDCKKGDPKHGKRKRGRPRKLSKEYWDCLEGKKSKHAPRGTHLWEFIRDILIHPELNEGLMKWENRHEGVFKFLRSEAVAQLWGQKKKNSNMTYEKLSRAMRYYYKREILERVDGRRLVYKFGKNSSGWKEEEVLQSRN
To be noted: protein: recombinant; tags: N-terminal GST; dsDNA, one strand shown. The gist of the method:
as §1

The next experiment concerns the target CRX (Homo sapiens, UniProt O43186 1-299). The following applies: protein: recombinant; tags: N-terminal GST; dsDNA, one strand shown. The gist of the method: as §1
A further experiment deals with ETV1 (Homo sapiens, UniProt P50549 1-477). To be noted: protein: recombinant; tags: N-terminal GST; dsDNA, one strand shown. A digest of the protocol: as §1

We go through one sequence from paper PMC7862700, “An all-to-all approach to the identification of sequence-specific readers for epigenetic DNA modifications on cytosine”.

Sequence of ETV5 (P41161 whole entry): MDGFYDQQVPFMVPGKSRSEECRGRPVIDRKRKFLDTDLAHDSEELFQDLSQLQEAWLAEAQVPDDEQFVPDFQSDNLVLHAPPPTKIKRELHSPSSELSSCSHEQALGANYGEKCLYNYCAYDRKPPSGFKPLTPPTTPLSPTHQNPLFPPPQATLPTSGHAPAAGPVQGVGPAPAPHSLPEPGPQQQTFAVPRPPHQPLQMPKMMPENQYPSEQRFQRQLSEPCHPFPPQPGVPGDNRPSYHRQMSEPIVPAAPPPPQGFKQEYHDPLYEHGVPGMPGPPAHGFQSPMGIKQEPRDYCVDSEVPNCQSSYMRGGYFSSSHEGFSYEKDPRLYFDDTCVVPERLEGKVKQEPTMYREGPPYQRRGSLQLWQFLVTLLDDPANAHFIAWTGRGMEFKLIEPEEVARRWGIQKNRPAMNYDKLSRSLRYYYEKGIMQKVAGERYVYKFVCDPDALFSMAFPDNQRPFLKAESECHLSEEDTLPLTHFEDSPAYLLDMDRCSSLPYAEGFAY
Sequence of CRX (O43186 whole entry): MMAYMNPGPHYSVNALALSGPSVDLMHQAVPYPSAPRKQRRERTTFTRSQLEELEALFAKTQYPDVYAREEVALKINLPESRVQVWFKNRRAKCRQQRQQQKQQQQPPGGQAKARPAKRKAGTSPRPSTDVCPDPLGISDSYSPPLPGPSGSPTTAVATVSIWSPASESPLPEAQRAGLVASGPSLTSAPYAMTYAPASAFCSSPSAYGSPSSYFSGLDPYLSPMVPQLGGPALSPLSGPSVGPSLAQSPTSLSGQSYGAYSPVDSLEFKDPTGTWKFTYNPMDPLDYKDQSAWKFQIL
Sequence of ELF4 (Q99607 whole entry): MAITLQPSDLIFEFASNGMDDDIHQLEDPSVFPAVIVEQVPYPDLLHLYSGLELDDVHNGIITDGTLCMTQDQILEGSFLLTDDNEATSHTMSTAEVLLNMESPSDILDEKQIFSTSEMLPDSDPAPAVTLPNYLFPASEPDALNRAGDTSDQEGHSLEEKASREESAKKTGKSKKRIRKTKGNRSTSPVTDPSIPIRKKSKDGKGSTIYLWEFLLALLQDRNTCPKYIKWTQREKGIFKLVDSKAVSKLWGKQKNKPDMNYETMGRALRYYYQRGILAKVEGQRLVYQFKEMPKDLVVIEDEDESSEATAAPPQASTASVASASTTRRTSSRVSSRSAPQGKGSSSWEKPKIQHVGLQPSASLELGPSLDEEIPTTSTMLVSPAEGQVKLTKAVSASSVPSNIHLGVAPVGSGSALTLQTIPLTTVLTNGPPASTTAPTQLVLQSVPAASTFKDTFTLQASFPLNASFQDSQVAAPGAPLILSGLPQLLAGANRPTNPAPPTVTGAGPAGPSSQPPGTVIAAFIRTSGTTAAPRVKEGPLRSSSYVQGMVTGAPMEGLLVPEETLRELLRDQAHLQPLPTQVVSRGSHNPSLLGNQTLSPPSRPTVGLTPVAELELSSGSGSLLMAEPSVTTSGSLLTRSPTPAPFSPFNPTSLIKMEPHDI
Sequence of ELF1 (P32519 whole entry): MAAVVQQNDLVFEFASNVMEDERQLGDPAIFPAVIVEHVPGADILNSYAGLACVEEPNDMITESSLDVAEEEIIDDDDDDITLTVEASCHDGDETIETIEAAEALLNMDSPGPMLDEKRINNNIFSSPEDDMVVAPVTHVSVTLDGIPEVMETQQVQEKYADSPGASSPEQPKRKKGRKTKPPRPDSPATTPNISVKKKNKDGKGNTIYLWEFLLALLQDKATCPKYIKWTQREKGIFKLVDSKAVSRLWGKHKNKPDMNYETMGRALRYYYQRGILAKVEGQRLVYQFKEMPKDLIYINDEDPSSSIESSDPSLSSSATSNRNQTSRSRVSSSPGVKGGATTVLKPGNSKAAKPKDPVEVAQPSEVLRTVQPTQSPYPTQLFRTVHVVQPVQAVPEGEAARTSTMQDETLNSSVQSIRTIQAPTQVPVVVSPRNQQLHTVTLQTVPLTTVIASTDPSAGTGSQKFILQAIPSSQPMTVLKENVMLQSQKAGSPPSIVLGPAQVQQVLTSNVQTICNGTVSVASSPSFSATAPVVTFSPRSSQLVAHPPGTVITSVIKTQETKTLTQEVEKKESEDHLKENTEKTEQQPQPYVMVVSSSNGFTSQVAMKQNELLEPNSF
Sequence of SPIB (Q01892 whole entry): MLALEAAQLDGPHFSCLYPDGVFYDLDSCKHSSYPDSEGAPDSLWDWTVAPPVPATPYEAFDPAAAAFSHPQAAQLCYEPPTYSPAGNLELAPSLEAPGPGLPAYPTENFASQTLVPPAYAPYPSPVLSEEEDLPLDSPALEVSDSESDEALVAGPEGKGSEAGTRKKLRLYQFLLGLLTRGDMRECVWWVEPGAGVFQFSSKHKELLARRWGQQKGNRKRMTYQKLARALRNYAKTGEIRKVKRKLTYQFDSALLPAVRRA
Sequence of HSF1 (Q00613 whole entry): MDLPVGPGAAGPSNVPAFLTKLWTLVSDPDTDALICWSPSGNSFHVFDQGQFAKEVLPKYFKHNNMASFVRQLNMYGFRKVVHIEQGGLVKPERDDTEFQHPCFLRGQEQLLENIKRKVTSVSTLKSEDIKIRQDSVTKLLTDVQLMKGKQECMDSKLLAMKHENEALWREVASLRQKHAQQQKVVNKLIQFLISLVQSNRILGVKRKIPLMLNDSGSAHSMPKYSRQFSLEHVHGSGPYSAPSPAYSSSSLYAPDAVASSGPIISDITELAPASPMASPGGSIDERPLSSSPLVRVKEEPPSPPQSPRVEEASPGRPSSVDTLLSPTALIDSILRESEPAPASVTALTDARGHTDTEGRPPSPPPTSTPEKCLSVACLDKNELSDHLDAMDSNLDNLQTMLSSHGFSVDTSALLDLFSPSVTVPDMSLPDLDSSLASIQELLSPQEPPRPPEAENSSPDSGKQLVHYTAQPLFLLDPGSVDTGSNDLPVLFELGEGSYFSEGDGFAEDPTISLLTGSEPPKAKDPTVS
Sequence of ETV1 (P50549 whole entry): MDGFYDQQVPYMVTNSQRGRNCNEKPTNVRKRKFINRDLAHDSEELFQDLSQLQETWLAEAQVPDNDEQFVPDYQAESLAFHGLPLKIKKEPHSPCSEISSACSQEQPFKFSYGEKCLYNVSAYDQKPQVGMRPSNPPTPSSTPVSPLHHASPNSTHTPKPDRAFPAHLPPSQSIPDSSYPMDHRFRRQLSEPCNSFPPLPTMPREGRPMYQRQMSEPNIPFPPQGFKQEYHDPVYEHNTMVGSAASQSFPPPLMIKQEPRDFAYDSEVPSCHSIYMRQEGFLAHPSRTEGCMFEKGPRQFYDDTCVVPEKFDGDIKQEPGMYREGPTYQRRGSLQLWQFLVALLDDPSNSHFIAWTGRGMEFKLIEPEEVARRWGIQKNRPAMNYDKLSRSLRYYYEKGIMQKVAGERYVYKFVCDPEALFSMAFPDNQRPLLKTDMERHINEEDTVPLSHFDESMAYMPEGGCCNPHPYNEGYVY

Take CTCGCT: the binding signal with FLI1 is 1.81 fold enrichment (6-mer frequency, TF over GST control); with ELK1 it was 1.67 fold enrichment (6-mer frequency, TF over GST control); with GABPA, 1.72 fold enrichment (6-mer frequency, TF over GST control); with ERG, 1.63 fold enrichment (6-mer frequency, TF over GST control); in the experiment with ELF1, 1.75 fold enrichment (6-mer frequency, TF over GST control); with EHF, 1.6 fold enrichment (6-mer frequency, TF over GST control). Also, the binding signal is 1.54 fold enrichment (6-mer frequency, TF over GST control) in the experiment with SPI1; 1.81 fold enrichment (6-mer frequency, TF over GST control) with SPIB; 1.41 fold enrichment (6-mer frequency, TF over GST control) with ELK3; 1.67 fold enrichment (6-mer frequency, TF over GST control) with FEV; 1.66 fold enrichment (6-mer frequency, TF over GST control) with ETV5; 1.66 fold enrichment (6-mer frequency, TF over GST control) with HSF1. The binding signal was 1.76 fold enrichment (6-mer frequency, TF over GST control) with SPIC; 1.56 fold enrichment (6-mer frequency, TF over GST control) with ELF4; 1.68 fold enrichment (6-mer frequency, TF over GST control) in the experiment with ELK4; 1.52 fold enrichment (6-mer frequency, TF over GST control) in the experiment with ETV2; 1.83 fold enrichment (6-mer frequency, TF over GST control) in the experiment with ELF3; 1.37 fold enrichment (6-mer frequency, TF over GST control) in the experiment with CRX. Also, the binding signal in the experiment with ETV1 is 1.71 fold enrichment (6-mer frequency, TF over GST control).
